The text below walks through data of PubChem BioAssay.

Unmarked numbers belong to inactive results. How the calls were made is not given here.

For the assay, the target named is Pantothenate synthetase (Mycobacterium tuberculosis (strain ATCC 25618 / H37Rv)) (UniProt P9WIL5). Kind of assay: Coupled enzyme confirmation of inhibitors against recombinant Mtb PanC (AID 375).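 Further: 0% = full reaction with vehicle and 100% = no enzyme background.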 The note with it: coupled enzyme assay; at 10 µM, hits give high values.
Pantothenate synthetase (Mycobacterium tuberculosis (strain ATCC 25618 / H37Rv)), sequence (P9WIL5 whole entry, looked up): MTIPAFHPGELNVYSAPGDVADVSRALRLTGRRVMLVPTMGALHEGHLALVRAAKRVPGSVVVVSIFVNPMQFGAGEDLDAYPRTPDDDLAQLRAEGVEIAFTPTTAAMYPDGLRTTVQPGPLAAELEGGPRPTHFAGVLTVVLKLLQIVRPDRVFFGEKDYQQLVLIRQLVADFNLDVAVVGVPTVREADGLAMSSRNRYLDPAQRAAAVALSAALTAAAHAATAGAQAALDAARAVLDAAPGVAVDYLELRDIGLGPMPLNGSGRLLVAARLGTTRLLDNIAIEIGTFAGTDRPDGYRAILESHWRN
On to `Cc1ccc2cc(CN(CC3CCCO3)S(=O)(=O)c3ccc4c(c3)OCCO4)c(=O)[nH]c2c1C` (stereo not given), for which the inhibition is 2%. As for `CNCCCC12CCC(c3ccccc31)c1ccccc12`, the inhibition was 0%. For `COc1ccc(N2CCN(CCNC(=O)CCS(=O)(=O)c3cccc4nsnc34)CC2)cc1`, the inhibition was 0%. The same measure for `Nc1ncnc2nc(Sc3ccc(Cl)cc3)[nH]c12`: 0%; for `CCC(c1nnnn1Cc1ccco1)N(CCc1ccccc1)Cc1cc2cccc(C)c2[nH]c1=O` (stereo not given): 1%.

Take `Cc1ccc(S(=O)(=O)NC(=O)NN2CCCCCC2)cc1`: the inhibition was 4%.

As to `C=CCSc1nnc(-c2ccccc2NC(C)=O)c(=O)[nH]1`, the inhibition was 0%. Turning to `O=C1N2c3ccccc3CCc3cccc(c32)C1(O)C(F)(F)F` (stereo not given), the inhibition is 0%. To `COc1cccc(NC(=O)COC(=O)c2ccco2)c1` belongs 0%; to `O=C(CNS(=O)(=O)c1ccc(Br)s1)N1CCCC1`, 0%; to `CCn1cc(C(=O)OCC(=O)OC2CC(C)CCC2C(C)C)c(=O)c2ccc(C)nc21` (stereo not given), 5%.

Turning to `CCOC(=O)N1CCN(C(=O)c2cn(CC)c3cc(N4CCN(C)CC4)c(F)cc3c2=O)CC1`, the inhibition was 0%. As for `CCCOc1cccc(C2/C(=C(/O)c3ccccc3)C(=O)C(=O)N2CCN(C)C)c1` (stereo not given), the inhibition was 0%.

For `CCOC(=O)N1CCC(c2cc(=O)n3[nH]c(C)c(-c4ccc(F)cc4)c3n2)CC1`, the inhibition is 0%. The same measure for `COc1cc(NC(=O)c2cccs2)cc(OC)c1`: 0%. Take `COc1ccc(CNC(=O)CN(C(=O)c2ccc(CN3CCOCC3)o2)C2CCCC2)cc1`: the inhibition is 0%. To `Cc1ccccc1C(=O)NC1CCN(Cc2nnnn2CCc2ccccc2)CC1` belongs 14%. For the compound `CCCc1cc(=O)[nH]c(SCc2ccccc2)n1`, the inhibition is 0%. Take `CC(C)(C)OC(=O)N1CCC(C(=O)N[C@H](Cc2ccccc2)C(=O)O)CC1`: the inhibition is 0%. To `CCOc1ccc(N(CC(=O)NCc2cccc(OC)c2)S(=O)(=O)c2c(C)noc2C)cc1` belongs 6%.

Turning to `COc1ccc(-n2c(COc3cccc(C)c3)nnc2SCC(=O)NCc2ccco2)cc1`, the inhibition is 5%. To `COc1ccc(CCNC(=O)CC2COc3ccccc3O2)cc1OC` (stereo not given) belongs 0%. To `COc1ccc(C(=O)Cn2nnc(-c3cccs3)n2)cc1` belongs 0%; to `O=C(c1ccco1)N1CCN(CC(=O)N(C2CCCCC2)C2CCS(=O)(=O)C2)CC1` (stereo not given), 2%.

For the compound `Cn1c(Cc2ccccc2)nnc1SCC(=O)NC1CCCCC1`, the inhibition was 0%. To `Cc1cc2oc(=O)cc(CN3CCCCC3)c2cc1C(C)C` belongs 0%; to `O=C(CN(c1ccc(F)cc1)S(=O)(=O)c1ccc2c(c1)OCCO2)NCC1CCCO1` (stereo not given), 0%.

On to `COc1ccc(C(C)N2CC34C=CC(O3)C(C(=O)OCC(C)C)C4C2=O)cc1` (stereo not given), for which the inhibition was 9%. To `Oc1ccc(N2CCN(C(c3cccnc3)c3nnnn3Cc3ccccc3)CC2)cc1` (stereo not given) belongs 0%; to `CCCC(=O)N1c2ccccc2NC2=C(C(=O)CCC2)C1c1ccc(F)cc1` (stereo not given), 5%. The same measure for `COCCOC(=O)C1=C(C)NC(C)=C(C(=O)OC(C)C)C1c1cccc([N+](=O)[O-])c1` (stereo not given): 0%; for `CCCCC(=O)O[C@H]1CC[C@H]2[C@@H]3CCc4cc(O)ccc4[C@H]3CC[C@]12C`: 6%; for `CCOC(=O)Cc1csc(NC(=O)CSc2nnc(C3CC3)n2C)n1`: 3%. To `O=C(NC1CC1)c1ccc(S(=O)(=O)NCC2CCCCC2)cc1` belongs 0%. Consider `Cn1c(=O)c2c(nc(Br)n2CCSc2nnnn2-c2ccccc2)n(C)c1=O`, for which the inhibition was 0%.

With `CCn1nc(C)c(NC(=O)c2cc(Br)ccc2Cl)c1C`, the inhibition was 15%. Take `COc1cccc(-c2cc3nc4c(c(N5CCC6(CC5)OCCO6)n3n2)CCCC4)c1`: the inhibition is 0%. With `CC(=O)c1c(C)[nH]c(C(=O)NCc2cccs2)c1C`, the inhibition was 0%.

For `Cc1cc(Cl)c(S(=O)(=O)N2CCN(c3ccc(F)cc3)CC2)cc1OCC(N)=O`, the inhibition was 0%. The same measure for `CCCNc1nc2c(c(=O)n(C)c(=O)n2C)n1Cc1cccc(C)c1`: 0%.
